Here are results for 40 compounds from PubChem BioAssay (Tox21).

Each structure is given as a SMILES string. A structure can be active in one record and inactive in another. Activity calls are given as the source filed them. The call rests on the fitted dose curve.
On the % scale 0 is the no-effect control and ±100 the full control effect; potency means the concentration at half of the fitted maximal effect.

Androgen receptor (Homo sapiens), sequence (P10275 whole entry, looked up): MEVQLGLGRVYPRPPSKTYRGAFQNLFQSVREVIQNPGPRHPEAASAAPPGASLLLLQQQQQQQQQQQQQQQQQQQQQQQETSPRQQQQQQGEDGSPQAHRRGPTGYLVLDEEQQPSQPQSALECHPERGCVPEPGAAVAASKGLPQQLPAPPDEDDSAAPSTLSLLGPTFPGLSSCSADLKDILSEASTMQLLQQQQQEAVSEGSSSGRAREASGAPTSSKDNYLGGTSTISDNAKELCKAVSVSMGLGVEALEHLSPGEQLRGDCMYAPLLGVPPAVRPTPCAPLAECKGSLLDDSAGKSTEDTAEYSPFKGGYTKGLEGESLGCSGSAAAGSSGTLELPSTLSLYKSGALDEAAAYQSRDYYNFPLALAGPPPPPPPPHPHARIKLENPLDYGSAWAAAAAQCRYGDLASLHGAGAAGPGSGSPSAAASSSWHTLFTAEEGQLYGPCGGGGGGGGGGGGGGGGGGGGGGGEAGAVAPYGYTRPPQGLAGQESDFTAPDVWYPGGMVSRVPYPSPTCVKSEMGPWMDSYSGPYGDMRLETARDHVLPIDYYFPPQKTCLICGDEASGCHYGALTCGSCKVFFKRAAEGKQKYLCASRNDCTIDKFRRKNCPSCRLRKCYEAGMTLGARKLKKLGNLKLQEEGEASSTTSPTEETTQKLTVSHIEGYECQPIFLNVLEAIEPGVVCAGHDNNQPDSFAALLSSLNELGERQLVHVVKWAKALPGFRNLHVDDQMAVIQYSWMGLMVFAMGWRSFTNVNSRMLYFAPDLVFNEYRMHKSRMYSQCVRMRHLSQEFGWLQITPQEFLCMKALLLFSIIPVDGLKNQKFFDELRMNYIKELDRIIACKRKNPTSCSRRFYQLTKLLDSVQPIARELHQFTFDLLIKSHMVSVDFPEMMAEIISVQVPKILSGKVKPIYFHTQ

The experiment addresses Androgen receptor (Homo sapiens) (UniProt P10275). Description: qHTS assay to identify small molecule agonists of the androgen receptor (AR) signaling pathway in the presence of an antagonist (AID 1259381). Further: nearly all actives have a fitted effect of over 15% in size. Conditions: MDA-kb2 MMTV-luciferase, AR agonist + nilutamide, 16 h; series mostly up to 92.4 µM; activation: at the top concentration. The text has this: National Center for Advancing Translational Sciences [NCATS] NIH Chemical Genomics Center [NCGC] U.S. Environmental Protection Agency [EPA] National Institutes of Environmental Health Sciences [NIEHS] National Toxicology Program [NTP] Assay overview: Androgen receptor (AR) is an important member of nuclear receptor family. Its signaling plays a critical role in AR-dependent prostate cancer and other androgen related diseases. Considerable attention has been given in the past decades to develop methods to study and screen for the environmental chemicals that have the potential to interfere with metabolic homeostasis, reproduction, developmental and behavioral functions. Therefore AR binding assay for screening against androgen agonists and antagonists can be used to identify potential endocrine disruptors. MDA-kb2 cells (from ATCC, deposited by Wilson et al.) are human breast carcinoma cells that were stably transfected with a luciferase reporter gene under control of the MMTV promoter that contains response elements for both androgen receptor (AR) and glucocorticoid receptor (GR). This particular screening for measuring luciferase reporter gene activity using MDA-kb2 cells against Tox21 10K library compounds is a confirmation study on agonist mode screening in the presence of AR-antagonist compound (Nilutamide) at 3.0uM final concentration.
Assay Protocol Summary: MDA-kb2 cells (cells cultured without CO2) were dispensed at 3,000 cells/well in 4uL of culture medium into white wall/solid-bottom 1536-well plates (Corning Life Sciences, Corning, NY) using a Multidrop Combi (Thermo Fisher Scientific Inc., Waltham, MA) dispenser. The assay plates were incubated at 37C and 0% CO2 for 5hr. One uL of 3.0uM (final concentration) Nilutamide or assay buffer was added using two separate tips of Flying Reagent Dispenser (FRD, Aurora Discovery, San Diego, CA). Then 23nL of compounds dissolved in DMSO at 15 concentrations and positive controls were transferred to the assay plates using a Pintool station (Wako, San Diego, CA). The assay plates were incubated at 37C and 0% CO2 for 16hr. For luciferase read, 4uL/well ONE-Glo reagent (Promega Corporation, Madison, WI) was added to each well of the assay plates using FRD. After 30min incubation at room temperature, the luminescence signal was measured using a ViewLux plate reader (PerkinElmer, Shelton, CT).
(In general: Quantitative high-throughput screening tests each substance at several concentrations.)
Consider `CCc1c(Br)c(Br)c(Br)c(Br)c1Br`, for which the “activation” value is -0.418% (inactive).
As for `C[n+]1c2cc(N)ccc2cc2ccc(N)cc21` (tested in a mixture with another compound), the “activation” value was -8.33% [at 42.5 µM] (inactive).
As to `O=C(O)Cc1ccc(OCCNC[C@H](O)c2ccccc2)cc1`, the “activation” value was 0.242% [at 42.5 µM] (inactive).
For `c1cc[nH]c1`, the “activation” value is -0.869% (inactive).
Same read-out and setting: the same measure for `CCCN(CCc1cccs1)[C@H]1CCc2c(O)cccc2C1`: -1.88% [at 42.5 µM] (inactive); for `CCCCCCCOC(=O)c1ccccc1C(=O)OCCCCCCC`: 3.46% (inactive); for `CCCC(=O)OCC(COC(=O)CCC)OC(=O)CCC`: -2.08% (inactive).
With `Clc1cc(Cl)c(-c2c(Cl)c(Cl)cc(Cl)c2Cl)cc1Cl`, the “activation” value was -2.92% [at 42.5 µM] (inactive).
As for `COC(=O)C1=C(C)NC(C)=C(C(=O)OCCCN2CCC(c3ccccc3)(c3ccccc3)CC2)C1c1cccc([N+](=O)[O-])c1` (stereo not given), the “activation” value was -10.3% [at 42.5 µM] (inactive).
For the compound `CCN=c1cc2oc3cc(NCC)c(C)cc3c(-c3ccccc3C(=O)OCC)c-2cc1C`, the Potency entry was “inactive”.
For `O=C[C@H](O)[C@H](O)[C@H](O)CO`, the “activation” value is 0.327% (inactive).
As to `CCCCN(C)C`, the “activation” value is 1.26% (inactive).
Regarding `C=C/C=C/C=C/CCCCC`, the activation was 5.43% [at 19 µM] (inactive).
Turning to `Cn1cccc1`, the “activation” value was 0.0442% (inactive).
For the compound `O=C(O)c1cccc(Cl)n1`, the “activation” value is 0.242% (inactive).
As for `C=CC/C=C/C/C=C/C/C=C/C`, the “activation” value is 0.0594% (inactive).
As to `COc1ccccc1OCCNCC(O)COc1cccc2[nH]c3ccccc3c12` (stereo not given), the “activation” value was -9.01% [at 42.5 µM] (inactive).
Still for that read-out and setting: the figure for `O=S(=O)(O)c1cc(S(=O)(=O)O)c2ccc3c(S(=O)(=O)O)cc(S(=O)(=O)O)c4ccc1c2c43` is 3.07% [at 19 µM] (inactive); for `CCOC(=O)C1=C(C)NC(C)=C(C(=O)OCC)C1c1ccccc1/C=C/C(=O)OC(C)(C)C` it is -8.28% [at 42.5 µM] (inactive).
As for `OCCN1CN(CCO)CN(CCO)C1`, the “activation” value is -3.48% (inactive).
`CC1CNCC(C)O1` (stereo not given): the “activation” value was 9.82% (inactive).
For the compound `CC(C)=CCCC(C)O` (stereo not given), the “activation” value is -1.41% (inactive).
On to `CC1=C(/C=C/C(C)=C/C=C/C(C)=C/C(=O)Nc2ccc(O)cc2)C(C)(C)CCC1`, for which the Potency was 8.85 µM (active) and inactive.
As for `CC(NCCC(c1ccccc1)c1ccccc1)c1ccccc1` (stereo not given), the “activation” value is -9.56% [at 42.5 µM] (inactive).
The same measure, in the same setting: the figure for `CC1CCCCC1` is -0.255% (inactive); for `CC(C)(c1cc(Br)c(OCCO)c(Br)c1)c1cc(Br)c(OCCO)c(Br)c1` it is -11.3% (inactive).
As for `CCC(C)c1cc([N+](=O)[O-])cc([N+](=O)[O-])c1OC(=O)OC(C)C` (stereo not given), the “activation” value is -9.43% (inactive).
In the case of `CCCCCCCC(=O)OCC`, the “activation” value is 2.05% (inactive).
On the same count and under the same terms, the figure for `Cc1cn[nH]c1` is -0.548% [at 42.5 µM] (inactive); for `COc1ccccc1C=O` it is 0.158% (inactive); for `COCC(=O)O[C@]1(CCN(C)CCCc2nc3ccccc3[nH]2)CCc2cc(F)ccc2[C@@H]1C(C)C` it is -11.2% [at 42.5 µM] (inactive).
On the same count and under the same terms, the same measure for `CCCCCCCCC(C)=O`: -1.98% (inactive); for `Cc1ccc(N)cc1O`: 10.5% (inactive); for `O=Cc1ccc(F)cc1`: -0.392% (inactive).
Turning to `CCOC(=O)CC(C)O` (stereo not given), the “activation” value was -0.0381% (inactive).
Still for that read-out and setting: the figure for `OCCCc1cccnc1` is 5.09% (inactive); for `O=C1C=CC(=O)N1c1ccccc1` it is -10.2% (inactive).
With `CCOB(OCC)OCC`, the “activation” value is -0.662% (inactive).
On the same count and under the same terms, the figure for `CC(=O)O[C@@H]1C[C@@H]2CC[C@@]1(C)C2(C)C` is 8.95% (inactive).
`Cc1oc(-c2ccccc2)nc1CCOc1ccc(C[C@H](Nc2ccccc2C(=O)c2ccccc2)C(=O)O)cc1`: the “activation” value was 0.953% (inactive).
